For nine compounds, growth inhibition results are on record in PubChem BioAssay (NCI).

Assay [1] can be described thus: NCI Yeast Anticancer Drug Screen. Data for the rad50 strain (AID 155).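 Note: 0% = growth of vehicle-only cultures of the same strain.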 As to conditions: S. cerevisiae rad50 strain growth inhibition, active compounds read high. In short, it runs like this: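 Growth of the mutant yeast was measured after compound exposure and referenced to vehicle-treated cultures.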
Assay [2] is described as follows: NCI Yeast Anticancer Drug Screen. Data for the mec2-1 strain (AID 157). The settings on record: S. cerevisiae mec2-1 strain, active compounds read high. In short, it runs like this: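 Mutant yeast (mec2-1) grown with compound; growth inhibition relative to vehicle control reported.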
A short description of assay [3]: NCI Yeast Anticancer Drug Screen. Data for the sgs1 mgt1 strain (AID 161).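 Note: 0% = growth of cultures given vehicle only.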 The settings on record: S. cerevisiae sgs1 mgt1 strain, active compounds read high. In short, it runs like this:
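Percent growth inhibition was derived by comparing compound-exposed mutant yeast with vehicle-exposed cultures. The strain carries alterations in DNA damage repair.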

Assay [4] in a line: NCI Yeast Anticancer Drug Screen. Data for the cln2 rad14 strain (AID 165).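 Note: 0% = growth equal to vehicle treated cultures.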 As to conditions: S. cerevisiae cln2 rad14 strain, active compounds read high. An outline of the steps:
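Readout is yeast growth inhibition versus vehicle-treated controls, using a strain with cln2 and rad14 alterations exposed to compound.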

Assay [5] is described as follows: NCI Yeast Anticancer Drug Screen. Data for the bub3 strain (AID 167). The settings on record: S. cerevisiae bub3 mutant strain, active compounds read high. In short, it runs like this: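 Whole-cell yeast assay. The mutant strain was incubated with compounds, and growth inhibition was determined by comparison with vehicle-treated cells.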
Assay [6] in a line: NCI Yeast Anticancer Drug Screen. Data for the mlh1 rad18 strain (AID 175). The settings on record: S. cerevisiae mlh1 rad18 strain growth inhibition, active compounds read high. In short, it runs like this: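 Genetically defined yeast (DNA repair-deficient) exposed to compounds; growth inhibition determined relative to vehicle.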
Where [7] appears, read: at 5.0 µM (retest, dose inferred, filed as 0.5).
Setting [8] is: at 50.0 µM (retest, dose inferred, filed as 5.0).

SMILES strings stand for the structures. Compounds without any hit were thinned out: in the full panel of roughly 79,000, 15% have a hit. Values without a mark were called inactive. Active and inactive are the calls of the source. Cut-off read from the data, not from the text of the source: active = growth inhibition above about 70%; inactive = the rest.

As to `O=C(O)c1c([N+](=O)[O-])cc(C(F)(F)F)cc1[N+](=O)[O-]`, the growth inhibition in assay [1] (setting [7]) was -20%; in assay [1] (setting [8]), 6%; in assay [1] (at 50.0 µM) it was -1.7%; in assay [2] (setting [7]), 0%; in assay [2] (setting [8]), 13%; in assay [2] (at 50.0 µM), 4.3%. Moreover, the growth inhibition in assay [3] (setting [7]) is 1%; in assay [3] (setting [8]) it was 11%; in assay [3] (at 50.0 µM), 14.9%; in assay [4] (setting [7]) it was 9%; in assay [4] (setting [8]), 43%; in assay [4] (at 50.0 µM) it was -29.6%. The growth inhibition in assay [5] (setting [7]) is 1%; in assay [5] (setting [8]), 10%; in assay [5] (at 50.0 µM), -3.55%; in assay [6] (setting [7]), 43%; in assay [6] (setting [8]), 9%; in assay [6] (at 50.0 µM) it was 29%.
Regarding `CCC(C)CNCCCCCNc1cc(OC)cc2cccnc12` (configuration not stated), the growth inhibition in assay [1] (setting [7]) was 37%; in assay [1] (setting [8]), 67%; in assay [1] (at 50.0 µM), 45.5%; in assay [2] (setting [7]) it was 35%; in assay [2] (setting [8]), 62%; in assay [2] (at 50.0 µM), 43.9%. For the same compound, the growth inhibition in assay [3] (setting [7]) was 38%; in assay [3] (setting [8]), 87% (active); in assay [3] (at 50.0 µM) it was 66.5%; in assay [4] (setting [7]), 47%; in assay [4] (setting [8]), 57%; in assay [4] (at 50.0 µM) it was 48.2%. Also, the growth inhibition is 39% in assay [5] (setting [7]); 75% (active) in assay [5] (setting [8]); 90.3% (active) in assay [5] (at 50.0 µM); 29% in assay [6] (setting [7]); 53% in assay [6] (setting [8]); 70.3% (active) in assay [6] (at 50.0 µM).
`O=C1c2ccccc2C(=O)c2cc(S(=O)(=O)Cl)ccc21`: the growth inhibition in assay [1] (setting [7]) was 68%; in assay [1] (setting [8]), 99% (active); in assay [1] (at 50.0 µM), 76.1% (active); in assay [2] (setting [7]), 97% (active); in assay [2] (setting [8]) it was 99% (active); in assay [2] (at 50.0 µM), 60.9%. Further, the growth inhibition in assay [3] (setting [7]) was 94% (active); in assay [3] (setting [8]), 98% (active); in assay [3] (at 50.0 µM), 69.2%; in assay [4] (setting [7]), 55%; in assay [4] (setting [8]) it was 99% (active); in assay [4] (at 50.0 µM), -49.5%. Moreover, the growth inhibition was 98% (active) in assay [5] (setting [7]); 99% (active) in assay [5] (setting [8]); 72.5% (active) in assay [5] (at 50.0 µM); 59% in assay [6] (setting [7]); 99% (active) in assay [6] (setting [8]); 75.8% (active) in assay [6] (at 50.0 µM).
In the case of `C=C1C(=O)OC(C)(C)C1c1ccc(Cl)c(Cl)c1` (configuration not stated), the growth inhibition in assay [1] (setting [7]) is 25%; in assay [1] (setting [8]) it was 99% (active); in assay [1] (at 50.0 µM), 99.5% (active); in assay [2] (setting [7]), 35%; in assay [2] (setting [8]), 99% (active); in assay [2] (at 50.0 µM) it was 99.8% (active). The growth inhibition was 39% in assay [3] (setting [7]); 99% (active) in assay [3] (setting [8]); 99.8% (active) in assay [3] (at 50.0 µM); 18% in assay [4] (setting [7]); 97% (active) in assay [4] (setting [8]); 99.2% (active) in assay [4] (at 50.0 µM). The growth inhibition was 37% in assay [5] (setting [7]); 99% (active) in assay [5] (setting [8]); 99.5% (active) in assay [5] (at 50.0 µM); 38% in assay [6] (setting [7]); 98% (active) in assay [6] (setting [8]); 99.7% (active) in assay [6] (at 50.0 µM).
`Cc1ccc(C2(O)c3ccccc3-c3ccccc32)cc1`: the growth inhibition in assay [1] (setting [7]) is 4%; in assay [1] (setting [8]), 98% (active); in assay [1] (at 50.0 µM), 99.2% (active); in assay [2] (setting [7]), 8%; in assay [2] (setting [8]), 100% (active); in assay [2] (at 50.0 µM), 99.2% (active). In addition, the growth inhibition in assay [3] (setting [7]) was 15%; in assay [3] (setting [8]), 99% (active); in assay [3] (at 50.0 µM) it was 99.2% (active); in assay [4] (setting [7]), -9%; in assay [4] (setting [8]), 99% (active); in assay [4] (at 50.0 µM), 98.2% (active). The growth inhibition is -8% in assay [5] (setting [7]); 99% (active) in assay [5] (setting [8]); 99.3% (active) in assay [5] (at 50.0 µM); -4% in assay [6] (setting [7]); 98% (active) in assay [6] (setting [8]); 99% (active) in assay [6] (at 50.0 µM).
Take `COc1cc(OC)c(C/C=C/c2ccccc2)cc1O`: the growth inhibition was 27% in assay [1] (setting [7]); 73% (active) in assay [1] (setting [8]); 10.2% in assay [1] (at 50.0 µM); 21% in assay [2] (setting [7]); 71% (active) in assay [2] (setting [8]); -15.6% in assay [2] (at 50.0 µM). The growth inhibition in assay [3] (setting [7]) was 20%; in assay [3] (setting [8]), 75% (active); in assay [3] (at 50.0 µM) it was 16.3%; in assay [4] (setting [7]), 16%; in assay [4] (setting [8]), 49%; in assay [4] (at 50.0 µM), 19.6%. In addition, the growth inhibition in assay [5] (setting [7]) was 29%; in assay [5] (setting [8]), 86% (active); in assay [5] (at 50.0 µM), -27.8%; in assay [6] (setting [7]), 30%; in assay [6] (setting [8]), 93% (active); in assay [6] (at 50.0 µM), 89.3% (active).
As to `CC(C)COC(=O)c1ccc(N=Cc2ccc(C=Nc3ccc(C(=O)OCC(C)C)cc3)cc2)cc1`, the growth inhibition in assay [1] (setting [7]) is 25%; in assay [1] (setting [8]), 25%; in assay [1] (at 50.0 µM) it was 31.6%; in assay [2] (setting [7]), 16%; in assay [2] (setting [8]) it was 16%; in assay [2] (at 50.0 µM), -34.1%. Besides, the growth inhibition is 14% in assay [3] (setting [7]); 14% in assay [3] (setting [8]); -10.2% in assay [3] (at 50.0 µM); 7% in assay [4] (setting [7]); 7% in assay [4] (setting [8]); 1.75% in assay [4] (at 50.0 µM). Besides, the growth inhibition in assay [5] (setting [7]) is 9%; in assay [5] (setting [8]) it was 9%; in assay [5] (at 50.0 µM), -20.8%; in assay [6] (setting [7]) it was -1%; in assay [6] (setting [8]), -1%; in assay [6] (at 50.0 µM), -12.3%.
For the compound `CC(=O)c1c(O)ccc2nc3ccccc3nc12`, the growth inhibition in assay [1] (setting [7]) is 11%; in assay [1] (setting [8]), 87% (active); in assay [1] (at 50.0 µM) it was 94% (active); in assay [2] (setting [7]), 20%; in assay [2] (setting [8]), 92% (active); in assay [2] (at 50.0 µM) it was 91.5% (active). The growth inhibition in assay [3] (setting [7]) was 14%; in assay [3] (setting [8]), 89% (active); in assay [3] (at 50.0 µM), 82.6% (active); in assay [4] (setting [7]) it was 12%; in assay [4] (setting [8]) it was 86% (active); in assay [4] (at 50.0 µM), 82.8% (active). In addition, the growth inhibition is 22% in assay [5] (setting [7]); 85% (active) in assay [5] (setting [8]); 92% (active) in assay [5] (at 50.0 µM); 39% in assay [6] (setting [7]); 91% (active) in assay [6] (setting [8]); 94.5% (active) in assay [6] (at 50.0 µM).
In the case of `O=C(N/N=C/c1cc(Cl)cc(Cl)c1O)c1ccccc1`, the growth inhibition in assay [1] (setting [7]) was 39%; in assay [1] (setting [8]) it was 22%; in assay [1] (at 50.0 µM) it was 69.9%; in assay [2] (setting [7]), 41%; in assay [2] (setting [8]) it was 36%; in assay [2] (at 50.0 µM) it was 57.5%. Also, the growth inhibition in assay [3] (setting [7]) was 55%; in assay [3] (setting [8]), 48%; in assay [3] (at 50.0 µM) it was 69.6%; in assay [4] (setting [7]), 14%; in assay [4] (setting [8]), 1%; in assay [4] (at 50.0 µM) it was 33.6%. The growth inhibition in assay [5] (setting [7]) was 46%; in assay [5] (setting [8]), 30%; in assay [5] (at 50.0 µM), 71.6% (active); in assay [6] (setting [7]), 45%; in assay [6] (setting [8]), 40%; in assay [6] (at 50.0 µM), 69.8%.
